A selection: hits, their analogues and other compounds. The true share with any hit is near 6.6%.
KB-V1 cytotox – kills drug-selected multidrug resistant KB-V1 cells. KB-V1 MDR cells viability, CellTiter-Glo, 72 h. Potency, µM (highest dose often 46.1 µM), actives largely listed as cytotoxic. 3.4% of 400,000 active; further: on the % scale 0 is the no-effect control and ±100 the full control effect; nearly all actives have a fitted effect of over 60% in size
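Cytotoxicity via CellTiter-Glo luminescence after 72 h compound exposure at 37 degrees C. Cells: drug-selected KB-V1 line, DMEM phenol-red free plus 10% FBS. Compounds tested at multiple concentrations; normalized data fitted to concentration-effect curves.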
HT1080-NT tox – kills 2HG-producing HT-1080-NT fibrosarcoma cells. HT-1080-NT fibrosarcoma viability, CellTiter-Glo ATP luminescence, 48 h. Potency, µM (titrated, usually from 46.1 µM), for inactives: at the top dose activity, negative = less viability, hits mostly cytotoxic. 1.6% of 360,000 active;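 further: NT is the 2HG producing partner of a matched IDH1 knockdown line; 0% = DMSO-treated cells and -100% = media-only wells without cells; nearly all actives have a fitted effect of over 55% in size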
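Luminescent CellTiter-Glo readout after 48 hours of compound exposure at 37 degrees C defined viability of HT-1080-NT cells. Activity was normalized to DMSO wells and cell-free media wells; concentration-response curves were fitted and assigned curve classes.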
KB-3-1 tox – kills parental KB-3-1 adenocarcinoma cells. 1.4% of 400,000 active. KB-3-1 viability, CellTiter-Glo ATP luminescence, 72 h. AID 1347075. Potency, µM (top dose mostly 46.1 µM), usual class: cytotoxic; further: on the % scale 0 is the no-effect control and ±100 the full control effect; nearly all actives have a fitted effect of over 60% in size
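Cytotoxicity measured as CellTiter-Glo luminescence after 72 h at 37 C. Compound titrations were pinned onto drug-naive KB-3-1 parental adenocarcinoma cells grown in DMEM with 10% FBS, and normalized data fitted to concentration-response curves.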
HepG2 tox – HepG2 cytotoxicity, counter-screen for TGF-b inhibitors | 0.76% of 410,000 active | AID 588856 | HepG2 CAGA-GFP viability, ATP luminescence, 18 h | Potency, µM (series often up to 46.1 µM), for the others: at the top dose activity change, negative = cytotoxicity, usual class: cytotoxic
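CellTiter-Glo luminescence gave cytotoxicity after 18 hours at 37 degrees C. The cells were HepG2 CAGA-GFP in 1% FBS DMEM, stimulated with 500 pg/mL TGF-beta after compound addition. %Activity was normalised to no-cell wells (complete cell-killing) and DMSO (no toxicity), and curves were fitted and classified.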
HT1080 IDH1KD tx – toxicity to HT-1080 IDH1 knockdown cells (counter line) | HT-1080 IDH1 knockdown viability, ATP luminescence, 48 h | Potency, µM (highest dose often 46.1 µM), inactives show top-dose activity, negative = toxicity, usual class: cytotoxic | 2% of 360,000 active;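 further: 0% = DMSO wells and -100% = cell-free medium wells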
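HT-1080-IDH1KD cells (IDH1 knocked down), 750/well in RPMI with 5% FBS, treated with compound 48 h at 37 degrees C. Viability by CellTiter-Glo luminescence, normalised to DMSO and no-cell wells; concentration-response curves classed.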
TGFb SMAD3 inh – inhibitors of TGF-b signaling | HepG2 CAGA-GFP TGF-b/SMAD3 reporter, GFP fluorescence, 18 h; TGF-beta stimulated, 500 pg/mL final | Potency, µM (top dose mostly 46.1 µM), without a hit: top-dose activity, negative = inhibition, most hits filed as inhibitors | 1.2% of 410,000 active; further: on the % scale 0 is the no-effect control and ±100 the full control effect; nearly all actives have a fitted effect of over 65% in size
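Cell-based qHTS in HEPG2 carrying a CAGA-GFP Smad reporter; compounds added before 500 pg/mL final TGF-beta, 18 h incubation at 37 degrees C, GFP fluorescence quantified per cell by imaging cytometry.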
Starred values were filed as active, the others as inactive; i = inactive; ? = inconclusive; · = no result shown; ! = a repeat was not active. The call rests on the fitted dose curve; in most records, active means well fitted curve in the direction sought with a large enough effect; inconclusive means small, poorly fitted or top-dose-only effect, or another doubt; inactive means no such curve, though single readings can be large; an effect the other way counts as inactive or inconclusive. Potency means the concentration at half of the fitted maximal effect.

SMILES	KB-V1 cytotox	HT1080-NT tox	KB-3-1 tox	HepG2 tox	HT1080 IDH1KD tx	TGFb SMAD3 inh
N#Cc1ccc(Nc2nc(NCc3ccccc3)nc3ccsc23)cc1	i	?	i	-34%	-28%	4%
COc1cccc(-c2nn(-c3ccc(C)cc3)cc2C(=O)N2CCc3cc(OC)c(OC)cc3C2)c1	23µM*	?	18µM*	-3%	21µM*	-3%
C/C(=N\Nc1ccc([N+](=O)[O-])cc1)c1ccc(N)cc1	?	?	i	-8%	-7%	-4%
CC(C)(C)[C@@H]1CCC(=O)N(CC[C@H](N=[N+]=[N-])c2ccccc2)CC1	21µM*!	2%	i	-1%	1%	?
CCOC(=O)C1(Cc2ccc(Cl)cc2)CCN(Cc2nccn2CC)CC1	i	-5%	i	-26%	-20%	-7%
C=CCn1c(=O)n2ncnc2c2c3c(sc21)CCCC3	15µM*	0%	i	5%	7%	8%
Cc1cccc2cc(CN(CCCN(C)C)C(=S)NCCc3ccccc3)c(=O)[nH]c12	?	-20%	i	5%	-18%	-29%
O=C(NCCOc1ccccc1)C1Nc2ccc(C(F)(F)F)cc2C2c3ccccc3CC12 (stereo not drawn)	i	?	?	16µM*	?	?
CCOC(=O)CCn1nc(-c2ccc(Cl)cc2)cc1N	?	1%	21µM*	-3%	1%	2%
Cc1ncc(COC(=O)C(C)C)c2cc(C(=O)Nc3ccccc3C(F)(F)F)c(=O)oc12	i	·	i	0%	·	2%
CC(C)(C)n1ncc2c(=O)n(CC(=O)OCc3ccccc3)cnc21	i	0%	i	-15%	-5%	-2%
Cc1nnc(N/N=C/c2ccc(Br)cc2)n1N	i	?	i	16µM*	23µM*	?
CCOC(=O)c1[nH]c(C)c(C(=O)NCc2ccc(Cl)cc2)c1C	23µM*	?	i	-15%	-25%	-21%
COc1c(C=O)c2c(c(OC)c1OC)-c1ccc(OC)c(=O)cc1C(NC(C)=O)CC2 (stereo not drawn)	?	0.0052µM*	0.0092µM*	-6%	?	?
Cc1ccccc1CN1c2ccccc2-c2nc(SCC(=O)Nc3cc(F)ccc3F)ncc2S1(=O)=O	i	·	i	13%	·	11%
COc1ccc(NC(=O)c2cc(-c3cc(OC)c(OC)c(OC)c3)nc3ccccc23)cc1OC	21µM*	-2%	?	-7%	-29%	-12%
Cc1nn(C(=O)c2ccc(Cl)cc2)c(C)c1Sc1ccc(Cl)cc1	?	·	i	-9%	·	-1%
N#Cc1c(-n2cccc2/C=N/O)sc2c1CCCC2	23µM*	8%	i	-1%	6%	?
C=CC[n+]1ccnc2ccccc21	i	·	i	1%	·	?
COc1ccccc1-c1cnc(C(O)c2cccc(CN3CCCCC3)c2)[nH]1 (stereo not drawn)	i	4%	i	-1%	4%	7%
CSc1ncccc1C(=O)N1CCCC(N2CCN(c3ccccc3C)CC2)C1 (stereo not drawn)	?	-17%	i	-32%	-12%	-7%
c1ccc(-c2noc(CC3CCCCC3)n2)cc1	?	7%	i	5%	0%	-20%
COc1ccc(NC(=O)CN(C)C(=O)C2(c3ccccc3)CCCC2)cc1	?	-1%	?	-3%	-9%	-2%
O=C(c1cccc(S(=O)(=O)N2CCc3ccccc3C2)c1)N1CCN(c2ccccc2)CC1	?	0%	i	6%	-22%	?
O=C(Nc1cc(C(F)(F)F)ccc1N1CCCC1)C1CC(=O)N(Cc2ccccc2)C1 (stereo not drawn)	i	-15%	i	-19%	0%	-13%
SMILES	KB-V1 cytotox	HT1080-NT tox	KB-3-1 tox	HepG2 tox	HT1080 IDH1KD tx	TGFb SMAD3 inh
Cc1sc2ncn(CC(=O)N3CCN(c4ccccc4)CC3)c(=O)c2c1S(=O)(=O)N1CCC(C)CC1	i	·	i	-20%	·	?
CCn1c(SCCOc2ccc(Cl)cc2)nnc1-c1cccs1	9.2µM*	-3%	i	-24%	-10%	1%
CCC(=O)NC(C)c1cc(Cl)c2cccnc2c1O (stereo not drawn)	i	·	8.2µM*	-58%	·	1.8µM*
CCc1ccc2[nH]c(=O)c(CN(CCN(CC)CC)C(=S)NCc3ccco3)cc2c1	?	-21%	23µM*	-52%	?	?
CCOc1ccccc1NC(=O)Cn1ncc2c(=O)oc3ccc(C)cc3c21	?	·	i	1%	·	-10%
COc1ccc(Cn2nnnc2C(c2ccccc2)N2CCN(c3ccccc3)CC2)cc1 (stereo not drawn)	?	·	?	9%	·	1%
COc1ccccc1CNC(=O)C(=O)NCC(c1cccnc1)N1CCN(c2ccc(F)cc2)CC1 (stereo not drawn)	i	·	i	-38%	·	?
COc1cccc(NC(=O)CSc2nccn2C2CCCC2)c1	·	·	·	-20%	·	0%
COc1cc2c(cc1OC)CN(C(=O)c1cccs1)CC2	i	16%	i	4%	27%	-6%
C=C(C)c1nc(Oc2ccccc2)nc(Oc2ccccc2)n1	i	?	?	-93%	?	11µM*
COc1ccc(C2(OC)Oc3cc(OC)ccc3C(=O)C2(O)OC)cc1 (stereo not drawn)	2.9µM*	-6%	?	0%	?	?
Nc1c(C(=O)OCC2CCCO2)c2nc3ccccc3nc2n1C1CCCC1 (stereo not drawn)	23µM*	-2%	?	-26%	-4%	?
COc1ccc(C(=O)Nc2cccc(C(=O)N3CCCC3)c2)cc1	21µM*	4%	i	-22%	0%	7%
COc1cc(C(=O)c2ccc3c(c2)OCO3)cc(OC)c1OC	3.3µM*	?	4.6µM*	9%	2.6µM*	-1%
O=C(/C=C/c1cccs1)c1ccc(NC(=O)c2ccccc2F)cc1	?	-4%	i	-15%	12%	0%
Cc1ccc(NC(=O)C2CCCN(c3ncccn3)C2)cc1F (stereo not drawn)	16µM*	11%	i	-87%	4%	3%
Cc1ccc(-c2nc(CSCC(=O)NCc3cccnc3)c(C)o2)cc1	3.7µM*	3%	?	-15%	-3%	-17%
